# Laboratory results as given in PubChem BioAssay (NCATS).
# Values joined by “and” are separate entries in the source; they are usually repeats but may differ in a detail not shown here. Equal values may be shown once. Inconclusive results are not listed. Active and inactive are the calls of the source. Unless noted, calls follow the shape of the full dose curve.
# Key:
# [1] = qHTS drug screen for cell cycle checkpoint inhibitors in PARPi-resistant BRCA-mutant ovarian cancer cell lines. (AID 1963452); conditions: PEO1/OlaR viability, CellTiter-Glo luminescence, 96 h; for Z-AUC: stronger effect = lower value
# Outline: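 PEO1, PEO4 and PEO1/OlaR ovarian cancer cells, 600 per well, exposed 96 h at 37C to a dilution series. Viability read by CellTiter-Glo luminescence, normalized to DMSO and empty wells; activity summarized as Z-AUC.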
# 7G8 = test: qHTS profiling for inhibitors of Plasmodium falciparum proliferation (AID 504749; active = well fitted inhibition curve with a large enough effect; also: nearly all actives have a fitted effect of over 60% in size); conditions: P. falciparum in erythrocytes, SYBR Green DNA, 72 h; series mostly up to 28.7 µM
# Description: NIH National Institute of Allergy and Infectious Diseases [NIAID] NIH Chemical Genomics Center [NCGC] MLPCN Grant: None Assay Provider: Xinzhuan Su, NIAID NCGC Assay Overview: Plasmodium falciparum is a virulent malarial parasite that kills 1-2 million people worldwide each year. Transmitted by mosquitoes, the sporozoite form of the parasite enters the blood stream to infect hepatocytes, where they become merozoites that infect red blood cells (erythrocytes). Within erythrocytes, merozoites begin a […] cycle of growth and division, after which the parasite is released to infect new red blood cells. Gametocytes, which form within erythrocytes as well, circulate in the bloodstream and are ingested by the mosquito, thereby completing the life cycle. To profile malarial isolates for differential chemical responses and to identify inhibitors of malarial growth, an assay that measures P. falciparum growth and replication within erythrocytes was employed. This assay uses a DNA binding fluorescent dye (SYBR Green) to detect parasite DNA following cell lysis. Because mature erythrocytes lack DNA, only Plasmodium-derived DNA is detected.
# NCGC Assay Protocol Summary: The SYBR Green viability assay was adapted from a method described previously (Plouffe et al., 2008). For screening 3 ul culture medium was dispensed into 1536 well black clear bottom plates (Aurora Biotechnologies) using a Multidrop Combi (Thermo Fisher Scientific Inc.), 23 nL compounds in DMSO were added by a pin tool (Kalypsys), and 5 ul of erythrocytes infected with P. falciparum (0.3% parasitemia, 2.5% hematocrit final concentration) were added. The plates were incubated at 37 C in a humidified incubator in 5% CO2 for 72 h, and 2 ul lysis buffer (20 mM Tris HCl, 10 mM EDTA, 0.16% saponin, 1.6% triton X, 10X SYBR Green I supplied as 10,000X […] by Invitrogen) was added to each well. The plates were mixed for 25 sec with gentle shaking and incubated overnight at room temperature in the dark. The following morning, fluorescence intensity at 485(14) nm excitation and 535(25) nm emission wavelengths was measured on an EnVision (Perkin Elmer) plate reader. Plate reads were normalized relative to the control inhibitor (0.29 uM artemisinin) and vehicle (DMSO) wells present on each plate and then corrected by an algorithm using vehicle-only control plates at the beginning and end of the compound plate stack.
# [2] = measured here: PEO1 parental Z-AUC
# Potency is read from the fitted curve at half-maximal effect.
Compound,Z-AUC [1],"Z-AUC [1, 2]",Z-AUC ([1]; measured here: PEO4 Z-AUC),Potency [1],Potency (7G8)
C=CC(=O)Nc1ccc2ncnc(Nc3cccc(Br)c3)c2c1,-0.896 (inactive),-1.05,-0.968,–,–
OC(c1ccc(-c2ccc(CN3CCN(Cc4ccncc4)CC3)cc2)c(F)c1)(C(F)(F)F)C(F)(F)F,-1.4 (inactive),-0.566,-0.000497,–,–
O=C(NCCCNc1nc(Nc2cccc(CN3CCOCC3)c2)ncc1C1CC1)C1CCC1,-0.249 (inactive),-0.12,-0.429,–,–
CCCC1(CCC)CCC2(CCN(CCCN(CC)CC)C2)CC1,–,-2.03,-1.83,3890 nM (active),–
Cc1cc(N2CCOCC2)ccc1Nc1nc(NC2CCCCC2)c2[nH]cnc2n1,-0.0672 (inactive),-0.748,-0.826,–,–
CC(C)(CNC(=O)c1cccc(-c2noc(C(F)(F)F)n2)c1)c1coc(-c2ccccc2)n1,0.0442 (inactive),0.732,0.975,–,–
Cc1nc(-c2cn3c(n2)-c2ccc(-c4cnn(C(C)(C)C(N)=O)c4)cc2OCC3)n(C(C)C)n1,-1.26 (inactive),-0.764,-0.716,–,–
Cc1nc2ccc(-n3ncc(C(=O)c4cc5ccccc5[nH]4)c3N)cc2[nH]1,-0.798 (inactive),-1.1,-0.294,–,–
CN1CCN(c2ccc(OC(F)(F)F)c(Nc3ncc4c(n3)-c3c(c(C(N)=O)nn3CCO)CC4)c2)CC1,-0.858 (inactive),-1.94,-1.88,–,–
CN1CCN(c2ccc(-c3cccc(CN4CCOCC4)c3)cc2NC(=O)c2c[nH]c(=O)cc2C(F)(F)F)CC1,0.777 (inactive),0.269,0.524,–,–
Cn1ncc2cc(-c3cnc(N)c(Cl)c3N3CCC4(CCNC4=O)CC3)ccc21,-0.513 (inactive),-0.91,-1.02,–,–
Cc1cc(C(=O)Nc2cc(Nc3ccc4c(/C=C/c5ccccn5)n[nH]c4c3)ccc2F)n(C)n1,-1.04 (inactive),-0.196,-0.912,–,–
Cc1cnc(-c2ccccc2C(C)C)nc1NCc1ccc(-n2ccnn2)cc1,1.08 (inactive),1.04,1.31,–,–
COC(C)(C)CCn1nc(Nc2c(C)cccc2C)c2cnc(Nc3ccc(OCCN4CCCC4)c(F)c3)nc21,-0.962 (inactive),-0.494,0.564,–,–
C=CC(=O)Nc1cccc(Nc2nc(Nc3ccc(NC4CN(CCF)C4)cc3OC)ncc2C(F)(F)F)c1,0.83 (inactive),0.499,0.584,–,–
Cn1ncc(Cl)c1-c1cc(C(=O)N[C@H](CN)Cc2ccc(F)c(F)c2)sc1Cl,0.188 (inactive),0.381,-0.0194,–,–
Fc1ccc2[nH]ccc2c1-c1nc(N2CCOCC2)c2sc(CN3CCN(CC4CC4)CC3)cc2n1,-0.813 (inactive),-0.565,-0.474,–,–
Cc1nc(NC(=O)N2CCC[C@H]2C(N)=O)sc1-c1ccnc(C(C)(C)C(F)(F)F)c1,-0.211 (inactive) and -0.86 (inactive),-0.228 and -0.204,-0.403 and -0.389,–,–
CCc1cc(C(N)=O)ccc1-n1nc(C(C)C)c2c(-n3cnc(-c4cnn(C)c4)c3)ccnc21,-0.734 (inactive),-1.82,-1.2,–,–
Cc1cccc(CC(=O)N2CCc3c2ccc(-c2cn(C)c4ncnc(N)c24)c3F)n1,-0.652 (inactive),-1.04,-0.572,–,–
Cc1[nH]c(/C=C2\C(=O)Nc3ccc(F)cc32)c(C)c1C(=O)NCCN1CCCC1,0.66 (inactive),0.734,0.596,–,–

Compound,Z-AUC [1],"Z-AUC [1, 2]",Z-AUC ([1]; measured here: PEO4 Z-AUC),Potency [1],Potency (7G8)
N#Cc1ccnc(Nc2cc(C3CCN(C4COC4)CC3)cc(N3CCC(F)(F)C3)n2)c1,-0.647 (inactive),-0.398,0.109,–,–
CC(C)NC(=O)N1CC[C@H](N=C2Nc3cc(F)ccc3N(CC(F)F)c3ccc(Cl)cc32)C1,-0.974 (inactive),-0.755,-0.602,–,–
CN[C@H]1CC[C@@H](c2ccc(Cl)c(Cl)c2)c2ccccc21,0.0758 (inactive),0.141,-0.265,–,–
Cc1[nH]c2ccc(F)cc2c1-c1nc2c3cccnc3c3ncccc3c2[nH]1,-1.49 (inactive),-0.715,-1.31,–,–
Cc1cccc(-c2[nH]ncc2-c2ccc(F)c(-c3cnn(CCO)c3)c2)n1,0.705 (inactive),0.508,1.13,–,–
CC[C@@H](C)Nc1cc(C(=O)NC2CC3CCC(C2)N3c2ccc(C(=O)C3CC3)cn2)c(C)cc1C(N)=O (some centres undefined),-1.08 (inactive),-1.13,-0.342,–,–
CC(C)NC(=O)COc1cccc(-c2nc(Nc3ccc4[nH]ncc4c3)c3ccccc3n2)c1,–,-1.21,-1.12,4360 nM (active),–
NC(=O)c1cnc(N[C@@H]2CCCC[C@@H]2N)nc1Nc1cccc(-n2nccn2)c1,0.565 (inactive),-0.0999,0.242,–,–
COC1CCN(C(=O)c2cc(Cc3n[nH]c(=O)c4ccccc34)ccc2F)CC1,0.585 (inactive),-0.393,0.328,–,–
COc1cc(S(C)(=O)=O)ccc1Nc1nc2ccc(-c3ccc(NC(=O)[C@H](C)c4ccc(F)cc4)cc3)cn2n1,0.76 (inactive),0.0908,0.043,–,–
CCCc1cc(C)[nH]c(=O)c1CNC(=O)c1cc(-c2ccc(N3CCN(C(C)C)CC3)nc2)cc2c1cnn2C(C)C,0.233 (inactive),0.123,0.0189,–,–
O=C(N[C@H]1CCC[C@H](CO)C1)C1CCN(c2nc3cc(Cl)c(-c4ccc(Cl)cc4)cc3o2)CC1,-0.759 (inactive),0.237,-0.768,–,–
COc1cccc(-c2cc(F)ccc2C2Cc3nc(N)nc(C)c3C(=O)N2)n1 (centres undefined),-1.35 (inactive),-1.35,-0.552,–,–
O=C(NC[C@H](O)CN1CCc2ccccc2C1)c1ccnc(NC2CCC2)c1,-0.571 (inactive),-0.416,-0.212,–,–
COc1c(C)cc(NC(=O)c2nn(Cc3ccc(F)cc3)c3c2CN(C(=O)c2ccc[nH]2)C[C@]3(C)C(N)=O)cc1C,-0.421 (inactive),-0.262,-0.568,–,–
COc1ccc(Cl)c(Nc2ncnc3cc(OCC4CCN(C)CC4)c(OC)cc23)c1,-1.39 (inactive),-0.765,-1.02,–,–
Cc1[nH]c(/C=C2\C(=O)Nc3ccc(S(=O)(=O)N(C)c4cccc(Cl)c4)cc32)c(C)c1C(=O)N1CCN(C)CC1,1.27 (inactive),1.2,1.26,–,–
O=C1Nc2nc(-c3c(O)cccc3OCC3CC3)cc([C@@H]3CCCNC3)c2CO1,0.934 (inactive),0.63,0.451,–,–
CC(/C=C/C(=O)NO)=C\[C@@H](C)C(=O)c1ccc(N(C)C)cc1,-0.778 (inactive),-0.861,-1.61,–,–
CC#C[C@@H](CC(=O)O)c1ccc(OCc2cccc(-c3ccc(C(F)(F)F)cc3)c2)cc1,0.0821 (inactive),0.579,0.882,–,–
CCC[C@H](N[C@H]1CCc2cc(F)cc(F)c2C1)C(=O)Nc1cn(C(C)(C)CNCC(C)(C)C)cn1,-0.27 (inactive),0.0318,-0.108,–,–

Compound,Z-AUC [1],"Z-AUC [1, 2]",Z-AUC ([1]; measured here: PEO4 Z-AUC),Potency [1],Potency (7G8)
Cn1cc(-c2ccc(S(=O)(=O)n3ccc(/C=C/C(=O)Nc4ccccc4N)c3)cc2)cn1,0.896 (inactive),1.17,0.999,–,–
O=C(CCl)Nc1cccc(NC2=NS(=O)(=O)c3ccccc32)c1,-0.599 (inactive),-0.67,-0.526,–,–
O=C(Nc1cccnc1)c1cc(-c2ccnc(F)c2)ccc1OCc1ccccc1,-0.389 (inactive),-0.74,-0.497,–,–
COc1cc2ncnc(Nc3ccc(O)c(Br)c3)c2cc1OC,-0.393 (inactive),0.024,-0.318,–,–
CC(=O)N1CCN(CCOc2ccc(C3CCN(C4=Nn5c(nnc5C(F)(F)F)CC4)CC3)cc2)CC1,-0.519 (inactive),-0.781,-0.776,–,–
COc1cc2c(cc1OCCCN1CCCC1)N=C(N)C21CCC1,-0.834 (inactive),-0.0136,-0.411,–,–
Nc1nccc(-c2c(-c3ccc(F)cc3)ncn2C2CCCCC2)n1,-0.78 (inactive),1.09,0.204,–,–
CN(C)N(C)C(=O)[C@@]1(Cc2ccccc2)CCCN(C(=O)[C@@H](Cc2c[nH]c3ccccc23)NC(=O)C(C)(C)N)C1,-0.303 (inactive),-0.129,0.0758,–,–
Cn1ncnc1[C@H]1c2n[nH]c(=O)c3cc(F)cc(c23)N[C@@H]1c1ccc(F)cc1,0.447 (inactive),-1.15,-0.329,–,–
FC(F)(F)c1ccc(/C=C/c2nc(COc3ccc(CCCCn4ccnn4)cc3)co2)cc1,–,-3.45,-2.45,195 nM (active),–
CC1(C)CN(C(=O)c2ccc(-c3cccc4nc(NC(=O)C5CC5)nn34)cc2)C1,0.782 (inactive),0.925,1.32,–,–
C[C@@H](Nc1ncnc2[nH]c(-c3ccc(O)cc3)cc12)c1ccccc1,0.00552 (inactive),0.314,0.296,–,–
CS(=O)(=O)Nc1cc2occ(NC=O)c(=O)c2cc1Oc1ccccc1,0.738 (inactive),0.631,0.731,–,–
CCCC(CCC)C(=O)Nc1ccn([C@@H]2O[C@H](CO)[C@@H](O)C2(F)F)c(=O)n1,-1.13 (inactive),-1.5,-0.847,–,–
COc1cc(OC)c2c(=O)[nH]c(-c3cc(C)c(OCCO)c(C)c3)nc2c1,1.34 (inactive),1.31,1.15,–,–
COC1C(OC(=O)/C=C/C=C/C=C/C=C/C(=O)O)CCC2(CO2)C1C1(C)OC1CC=C(C)C (centres undefined),–,–,–,–,5.6 nM (active)
C[C@@H]1CN(CC(=O)N2CC(C)(C)c3ncc(Cc4ccc(F)cc4)cc32)[C@@H](CN2CCOC[C@H]2C)CN1,1.68 (inactive),0.908,0.0229,–,–
NCCOc1cc(C(=O)Nc2cc(OCCN)c3ccccc3n2)nc(C(=O)Nc2cc(OCCN)c3ccccc3n2)c1,-0.0869 (inactive),-0.747,-0.493,–,–
CCNC1(C(N)=O)CCN(c2ncnc3c2nc(-c2ccccc2Cl)n3-c2ccc(Cl)cc2)CC1,0.84 (inactive),0.367,0.247,–,–
Cc1cc(-c2cc(OC(=O)c3ccccc3)ccc2Cl)cc2nnc(Nc3ccc(OCCN4CCCC4)cc3)nc12,-0.528 (inactive),0.132,-1.13,–,–
